PubChem BioAssay
The source made the active and inactive calls. Unless noted, how the calls were made is not given here.

What was measured:
[1] = tested on: XIP peptide (Xip251-270) binding; test: XIP fragment 251-270 binding compounds – biochemical, small-molecule microarray, fluorescence 635/667 nm, 0.1 µg/mL protein, primary screen (AID 1182); conditions: fluorescent protein binding, 635 nm, higher = more signal, called active from +8 up or from −8 down
XIP peptide (Xip251-270) = test: compounds binding XIP fragment 251-270 – biochemical, small-molecule microarray, fluorescence 635/667 nm, 0.5 µg/mL protein, primary screen (AID 1183); conditions: fluorescence 635 nm, higher = more signal
[2] = blood-stage malaria parasite viability loss – strain 3D7, DAPI fluorescence, 100 nL, primary screen (AID 1184);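 further: parasites grown inside human red blood cells in medium with human serum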; conditions: P. falciparum 3D7 growth, 3 d, higher = more signal
[3] = biological target: Homeobox protein Hox-A13 (Mus musculus) (UniProt Q62424); test: disruptors of Hoxa13 oligonucleotide interaction – biochemical, fluorescence polarization, labeled oligonucleotide, primary screen (AID 1185); conditions: Hoxa13:DNA binding, 15 min, higher = more signal, called active from +8 up or from −8 down
Sequence of Homeobox protein Hox-A13 (Mus musculus) (Q62424 whole entry, looked up): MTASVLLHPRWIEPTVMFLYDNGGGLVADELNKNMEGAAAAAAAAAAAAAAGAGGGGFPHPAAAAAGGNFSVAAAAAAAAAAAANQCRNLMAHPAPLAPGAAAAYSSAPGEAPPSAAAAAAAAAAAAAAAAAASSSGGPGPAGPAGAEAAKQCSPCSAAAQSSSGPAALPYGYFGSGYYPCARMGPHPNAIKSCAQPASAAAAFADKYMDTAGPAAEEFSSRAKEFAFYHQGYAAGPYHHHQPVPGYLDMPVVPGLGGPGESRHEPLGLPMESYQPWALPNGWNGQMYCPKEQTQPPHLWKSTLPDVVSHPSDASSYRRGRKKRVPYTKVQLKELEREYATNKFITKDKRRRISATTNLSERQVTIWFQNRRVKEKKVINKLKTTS

[4] = blockers of DNA damage checkpoint Chk1 activation – imaging, HeLa, hydroxyurea, phospho-Chk1 antibody, percent positive cells, primary screen (AID 1186); conditions: hydroxyurea-induced phospho-Chk1 immunofluorescence imaging, higher = more signal
[5] = blockers of DNA damage checkpoint Chk1 activation – imaging, HeLa, hydroxyurea, phospho-Chk1 nuclear intensity, primary screen (AID 1187); conditions: hydroxyurea-induced phospho-Chk1 immunofluorescence imaging, higher = more signal

SMILES | composite z-score [1] | composite z-score (XIP peptide (Xip251-270)) | z-score [2] | z-score [3] | z-score [4] | z-score [5]
COc1ccc(CCNC(=O)[C@@H]2c3ccccc3C(=O)N(Cc3ccccc3Cl)[C@H]2c2ccc(CO)cc2)cc1 | 0.187 (inactive) | 0.431 | 0.263 | -3.28 (inactive) | 0.139 (inactive) | 0.595 (inactive)
C=C[C@H](CO)NS(=O)(=O)c1ccc(Br)cc1 | -0.365 (inactive) | 0.242 | 0.843 | 0.205 (inactive) | -0.462 (inactive) | -0.458 (inactive)
CCCCCCc1nc(-c2ccc(OC)nc2)cc2c1[Si](C(C)C)(C(C)C)O[C@H]2c1ccccc1 | -0.652 (inactive) | -0.487 | -0.421 | -2.62 (inactive) | -0.732 (inactive) | -0.722 (inactive)
CN1C=C(C(=O)OCCS(C)(=O)=O)C(C(=O)OCCS(C)(=O)=O)=CC(c2ccc(CO)cc2)=CC1C1CC1 (stereo unspecified) | 0.943 (inactive) | -0.452 | -2.35 | -5.4 (inactive) | -1.15 (inactive) | 0.15 (inactive)
N#Cc1ccc(NN2C(C(O)C(c3ccccc3)c3ccccc3)C=CC3C(=O)N(c4ccccc4)C(=O)C32)cc1 (stereo unspecified) | 0.424 (inactive) | 0.646 | -0.231 | 1.55 (inactive) | 0.377 (inactive) | 0.484 (inactive)
C=CCOC(=O)[C@H]1[C@@H]2C(=O)O[C@@H](c3ccccc3)[C@@H](c3ccccc3)N2[C@@H](c2ccc(OCCOC(=O)[C@H]3C[C@H]4C(=O)N[C@@H](CCCCN(C)C)C(=O)N4[C@H]3c3ccc(O)cc3)cc2)[C@]12C(=O)Nc1ccc(I)cc12 | 0.768 (inactive) | 0.791 | -0.193 | -4.89 (inactive) | 0.622 (inactive) | -0.163 (inactive)
O=C1N[C@@H](Cc2ccccc2)C(=O)N2[C@@H]1C[C@@H](C(=O)O)[C@H]2c1cccc(OCCO)c1 | 0.779 (inactive) | 0.465 | 0.193 | -3.04 (inactive) | -0.22 (inactive) | 0.101 (inactive)
CCCc1cc2c(n1Cc1cc(F)cc(F)c1)C(C)C1CN(C(=O)c3ccccc3)C(C)(C(=O)OC)C21 (stereo unspecified) | 0.264 (inactive) | -0.0681 | -1.32 | -2.41 (inactive) | 0.789 (inactive) | 0.0213 (inactive)
COCCCNC(=O)[C@@]1(C)c2ccccc2C(=O)N(C(C)C)[C@H]1c1ccc(CO)cc1 | -0.102 (inactive) | 0.246 | -0.176 | -1.71 (inactive) | -0.123 (inactive) | -0.397 (inactive)
C[C@H]1NC(=O)[C@@]23C(=O)N[C@@H](Cc4ccccc4)C2[C@H](C)[C@@]2(C)O[C@H]2C3/C=C/C/C=C\CNC(=O)[C@@H]2CCCN2C1=O (stereo partly specified) | 0.091 (inactive) | 0.667 | 0.91 | -3.78 (inactive) | 0.237 (inactive) | 0.087 (inactive)
CC(C)NC(=O)[C@@H]1c2ccccc2C(=O)N(C2Cc3ccccc3C2)[C@H]1c1ccc(CO)cc1 | 0.536 (inactive) | 0.787 | -0.826 | -1.94 (inactive) | -0.24 (inactive) | 0.0987 (inactive)
CCCC[C@@H]1C[C@H]1[C@@H](NC(=O)c1ccco1)c1ccc(-c2ccccc2)cc1 | -0.781 (inactive) | -0.321 | -0.937 | 0.141 (inactive) | 0.353 (inactive) | 0.0955 (inactive)
COC(=O)C(CC#Cc1ccc2c(c1)[C@]1(C(=O)N2)[C@H](C(=O)Nc2nc3ccccc3s2)[C@H]2C(=O)O[C@H](c3ccccc3)[C@H](c3ccccc3)N2[C@@H]1c1ccccc1OCCO)C(=O)OC | 1.5 (inactive) | 0.815 | -2.02 | 2.38 (inactive) | 0.0018 (inactive) | 0.304 (inactive)
O=C(CS)NCCCCCCNC(=O)[C@@H]1C[C@@H]2C(=O)NCC(=O)N2[C@@H]1c1cccc(OCCO)c1 | 0.67 (inactive) | 0.579 | 0.132 | -2.98 (inactive) | 0.376 (inactive) | 0.376 (inactive)
CCOC(=O)C1=CC[C@@H](c2ccccc2)N(S(=O)(=O)c2ccc(C)cc2)[C@H]1c1ccccc1C | -0.164 (inactive) | 0.291 | -1.71 | -0.813 (inactive) | 0.023 (inactive) | 0.112 (inactive)
C=C(CCCC)/C(=C/C[C@H](OC(C)=O)c1ccccc1OCCO)c1cc(C(=O)OC)ccc1OC | 0.0757 (inactive) | -0.167 | -2.66 | -3.55 (inactive) | -0.836 (inactive) | -0.714 (inactive)
COc1cc(NN2C(C(O)c3ccco3)C=CC3C(=O)N(c4ccccc4)C(=O)C32)cc(OC)c1OC (stereo unspecified) | 0.318 (inactive) | 0.737 | -0.372 | -3.83 (inactive) | 0.153 (inactive) | -0.416 (inactive)
CCOC(=O)C[C@H]1[C@H](OC(=O)c2cc3ccccc3oc2=O)[C@@H](NC(=O)c2ccccc2)c2cc(OCCCO)ccc2N1C(=O)c1ccc2ccccc2n1 | -0.0302 (inactive) | 0.503 | -0.566 | -3.63 (inactive) | 0.091 (inactive) | 0.0741 (inactive)
COCCOC(=O)N1C(=O)[C@@]2(c3ccccc31)[C@H](c1ccc(O)cc1)N1[C@H](c3ccccc3)[C@H](c3ccccc3)OC(=O)[C@H]1[C@@H]2C(=O)Nc1nc2ccccc2s1 | 0.343 (inactive) | 0.78 | 0.194 | -0.526 (inactive) | -0.0228 (inactive) | 0.221 (inactive)
[N-]=[N+]=NCc1ccccc1C[C@]1(C(N)=O)COC(c2ccc(OCCCO)cc2)=N1 | 0.154 (inactive) | 0.817 | -0.486 | -4.67 (inactive) | -0.913 (inactive) | -0.959 (inactive)
O=C1C[C@@](C(=O)NCCN2CCOCC2)(c2ccc([N+](=O)[O-])cc2)[C@@H](c2ccc(CO)cc2)N1CC12CC3CC(CC(C3)C1)C2 | 1.28 (inactive) | 0.795 | -1.29 | -4.58 (inactive) | -0.489 (inactive) | -0.649 (inactive)
